The supplement of paper PMC8975748
Structures can show the parent of a compound that is named as a salt. ± gives the standard deviation of the averaged measurements.

Key:
[1] = tested on: Saccharomyces cerevisiae BY4741 SeMeCo community; experiment: z-score of prototroph abundance vs DMSO median; higher = larger share of this subpopulation than in DMSO controls; conditions: 10 µM; 24 h; SM minimal medium; subpopulation (auxotrophy): Prototroph
Summary of the method: (§1)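 A community of Saccharomyces cerevisiae BY4741 was built from four plasmids that each restored one auxotrophy and encoded a distinct fluorescent protein. Pre-grown overnight to OD600 1.0 and diluted to 0.3, it was dispensed at 70 µl into 384-well plates acoustically predosed with library drugs for a final 10 µM, and grown 24 h in minimal SM medium. Cells were then paraformaldehyde-fixed and imaged by automated confocal microscopy. Thresholds and autofluorescence correction came from single-auxotroph fluorescent strains, and each subpopulation's abundance was scored as a z-score relative to the vehicle-well median.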

[2] = tested on: Saccharomyces cerevisiae BY4741 SeMeCo community; experiment: z-score of subpopulation abundance vs DMSO median, subpopulation auxotrophic for M; higher = larger share of this subpopulation than in DMSO controls; conditions: 10 µM; 24 h; SM minimal medium; subpopulation (auxotrophy): M
Summary of the method: as §1

[3] = tested on: Saccharomyces cerevisiae BY4741 SeMeCo community; experiment: z-score of subpopulation abundance vs DMSO median, subpopulation auxotrophic for L; higher = larger share of this subpopulation than in DMSO controls; conditions: 10 µM; 24 h; SM minimal medium; subpopulation (auxotrophy): L
Summary of the method: as §1

[4] = tested on: Saccharomyces cerevisiae BY4741 SeMeCo community; experiment: z-score of subpopulation abundance vs DMSO median, subpopulation auxotrophic for U; higher = larger share of this subpopulation than in DMSO controls; conditions: 10 µM; 24 h; SM minimal medium; subpopulation (auxotrophy): U
Summary of the method: as §1

[5] = tested on: Saccharomyces cerevisiae BY4741 SeMeCo community; experiment: z-score of subpopulation abundance vs DMSO median, subpopulation auxotrophic for LM; higher = larger share of this subpopulation than in DMSO controls; conditions: 10 µM; 24 h; SM minimal medium; subpopulation (auxotrophy): LM
Summary of the method: as §1

[6] = tested on: Saccharomyces cerevisiae BY4741 SeMeCo community; experiment: z-score of subpopulation abundance vs DMSO median, subpopulation auxotrophic for HM; higher = larger share of this subpopulation than in DMSO controls; conditions: 10 µM; 24 h; SM minimal medium; subpopulation (auxotrophy): HM
Summary of the method: as §1

[7] = tested on: Saccharomyces cerevisiae BY4741 SeMeCo community; experiment: z-score of subpopulation abundance vs DMSO median, subpopulation auxotrophic for HU; higher = larger share of this subpopulation than in DMSO controls; conditions: 10 µM; 24 h; SM minimal medium; subpopulation (auxotrophy): HU
Summary of the method: as §1

[8] = tested on: Saccharomyces cerevisiae BY4741 SeMeCo community; experiment: z-score of subpopulation abundance vs DMSO median, subpopulation auxotrophic for UM; higher = larger share of this subpopulation than in DMSO controls; conditions: 10 µM; 24 h; SM minimal medium; subpopulation (auxotrophy): UM
Summary of the method: as §1

[9] = tested on: Saccharomyces cerevisiae BY4741 SeMeCo community; experiment: z-score of subpopulation abundance vs DMSO median, subpopulation auxotrophic for HL; higher = larger share of this subpopulation than in DMSO controls; conditions: 10 µM; 24 h; SM minimal medium; subpopulation (auxotrophy): HL
Summary of the method: as §1

[10] = tested on: Saccharomyces cerevisiae BY4741 SeMeCo community; experiment: z-score of subpopulation abundance vs DMSO median, subpopulation auxotrophic for HLU; higher = larger share of this subpopulation than in DMSO controls; conditions: 10 µM; 24 h; SM minimal medium; subpopulation (auxotrophy): HLU
Summary of the method: as §1

[11] = tested on: Saccharomyces cerevisiae BY4741 SeMeCo community; experiment: z-score of subpopulation abundance vs DMSO median, subpopulation auxotrophic for HLM; higher = larger share of this subpopulation than in DMSO controls; conditions: 10 µM; 24 h; SM minimal medium; subpopulation (auxotrophy): HLM
Summary of the method: as §1

[12] = tested on: Saccharomyces cerevisiae BY4741 SeMeCo community; experiment: z-score of subpopulation abundance vs DMSO median, subpopulation auxotrophic for HUM; higher = larger share of this subpopulation than in DMSO controls; conditions: 10 µM; 24 h; SM minimal medium; subpopulation (auxotrophy): HUM
Summary of the method: as §1

[13] = tested on: Saccharomyces cerevisiae BY4741 SeMeCo community; experiment: z-score of subpopulation abundance vs DMSO median, subpopulation auxotrophic for LUM; higher = larger share of this subpopulation than in DMSO controls; conditions: 10 µM; 24 h; SM minimal medium; subpopulation (auxotrophy): LUM
Summary of the method: as §1

[14] = tested on: Saccharomyces cerevisiae BY4741 SeMeCo community; experiment: z-score of subpopulation abundance vs DMSO median, subpopulation auxotrophic for HLUM; higher = larger share of this subpopulation than in DMSO controls; conditions: 10 µM; 24 h; SM minimal medium; subpopulation (auxotrophy): HLUM
Summary of the method: as §1

[15] = tested on: Saccharomyces cerevisiae BY4741 SeMeCo community; experiment: z-score of subpopulation abundance vs DMSO median, subpopulation auxotrophic for H; higher = larger share of this subpopulation than in DMSO controls; conditions: 10 µM; 24 h; SM minimal medium; subpopulation (auxotrophy): H
Summary of the method: as §1

[16] = tested on: Saccharomyces cerevisiae BY4741 SeMeCo community; experiment: mean cell size (pixel area) (pixels); higher = larger cells; conditions: 10 µM; 24 h; SM minimal medium
Summary of the method: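 Mean cell pixel area per well was determined by automated confocal microscopy with Harmony analysis of paraformaldehyde-fixed cells. The cells, a Saccharomyces cerevisiae BY4741 community of four plasmids that each complement one auxotrophy and carry a fluorescent marker, were incubated for 24 h with drug at a final 10 µM in SM medium in 384-well plates. Numbers are averaged over 3 replicates. Same SeMeCo high-content imaging drug screen: Selleck FDA-approved drugs at 10 µM, 24 h in SM medium, 384-well plates, 3 replicates.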

| SMILES | z-score of prototroph abundance [1] | z-score of subpopulation abundance [2] | z-score of subpopulation abundance [3] | z-score of subpopulation abundance [4] | z-score of subpopulation abundance [5] | z-score of subpopulation abundance [6] | z-score of subpopulation abundance [7] | z-score of subpopulation abundance [8] | z-score of subpopulation abundance [9] | z-score of subpopulation abundance [10] | z-score of subpopulation abundance [11] | z-score of subpopulation abundance [12] | z-score of subpopulation abundance [13] | z-score of subpopulation abundance [14] | z-score of subpopulation abundance [15] | mean cell size [16] |
| --- | --- | --- | --- | --- | --- | --- | --- | --- | --- | --- | --- | --- | --- | --- | --- | --- |
| COC(=O)C1=C(C)NC(C)=C(C(=O)OC(C)C)C1c1cccc2nonc12 (stereo not given) [Isradipine] | -0.42 | -0.1 | -0.22 | 0.74 | -1.09 | -0.24 | 0.75 | 1.06 | -0.52 | 0.04 | -0.7 | 0.44 | -0.39 | 0.04 | – | – |
| CCCCOc1cc(C(=O)OCCN(CC)CC)ccc1N [Oxybuprocaine HCl] | -0.08 | 0.72 | 0.22 | – | 0.31 | 0.19 | 0.6 | -0.55 | 0.21 | -0.16 | 1.25 | 0.57 | 0.25 | 0.34 | -0.22 | – |
| C[C@@H](O)[C@H]1C(=O)N2C(C(=O)O)=C(S[C@@H]3CN[C@H](CNS(N)(=O)=O)C3)[C@H](C)[C@H]12 [Doripenem Hydrate] | 0.39 | -0.6 | 0.82 | 0.2 | -0.44 | -0.76 | -0.19 | -0.42 | -0.25 | -0.09 | -0.78 | -0.79 | -0.2 | – | -0.3 | 12.38 ± 0.092 |
| CCOc1cc(NC(C)=O)ccc1C(=O)OC [Ethopabate] | -0.33 | 0.39 | 0.35 | -0.35 | 0.15 | -0.11 | -0.22 | 0.48 | 0.25 | -0.1 | 0.97 | -0.22 | 0.24 | – | -0.59 | 12.6 ± 0.26 |
| CC[C@@]1(O)C(=O)OCc2c1cc1n(c2=O)Cc2cc3cc(O)ccc3nc2-1 [(S)-10-Hydroxycamptothecin] | 0.14 | 0.87 | 1.09 | -1.66 | 1.48 | 0.81 | -1.09 | – | 0.62 | 0.14 | 0.07 | -0.24 | 0.42 | -0.28 | 0.82 | 12.41 ± 0.077 |
| CN1C2CCCC1CC(NC(=O)c1nn(C)c3ccccc13)C2 (stereo not given) [Granisetron HCl] | -0.01 | -0.02 | 0.65 | -1.1 | 0.45 | 0.45 | -0.52 | -0.36 | 0.42 | 0.66 | -0.26 | 0.03 | 0.06 | -0.37 | – | – |
| C#CCN[C@@H]1CCc2ccccc21 [Rasagiline Mesylate] | – | 0.65 | 1.22 | -0.4 | 0.42 | -0.43 | -0.74 | -0.05 | 0.37 | 0.21 | -0.04 | -0.47 | 0.19 | 0.44 | – | – |
| C=CCN1CCCC1CNC(=O)c1cc2nn[nH]c2cc1OC (stereo not given) [Alizapride HCl] | -0.2 | -0.5 | 0.16 | – | -0.39 | – | 0.88 | 0.58 | -0.36 | 0.1 | -0.44 | 0 | – | 0.23 | -0.87 | 12.3 ± 0.14 |
| CC[C@H]1OC(=O)[C@H](C)[C@@H](O[C@H]2C[C@@](C)(OC)[C@@H](O)[C@H](C)O2)[C@H](C)[C@@H](O[C@@H]2O[C@H](C)C[C@H](N(C)C)[C@H]2O)[C@](C)(O)C[C@@H](C)CN[C@H](C)[C@@H](O)[C@]1(C)O [Azathramycin] | 0.12 | 0 | -0.61 | 0.07 | -0.14 | 0.1 | -0.16 | 0.42 | -0.33 | -1.12 | -0.79 | 0.01 | -0.37 | -0.5 | 0.33 | – |
| CCCOc1ccc2[nH]c(NC(=O)OC)nc2c1 [Oxibendazole] | -1.22 | 0.43 | 0.1 | – | 0.57 | 0.95 | 0.92 | 1.39 | 0.7 | 0.8 | 0.16 | 1.12 | 0.95 | 0.11 | – | 12.26 ± 0.1 |
| Clc1ccc(COC(Cn2ccnc2)c2ccc(Cl)cc2Cl)c(Cl)c1 (stereo not given) [Miconazole] | -9.47 | -7.11 | -2.13 | 2.67 | -1.8 | – | 22.4 | 1.59 | 7.22 | 11.1 | 12.2 | 6.04 | – | 9.68 | 27.8 | 12.5 ± 0.13 |
| C[C@]12CC[C@@H]3c4ccc(O)cc4CC[C@H]3[C@@H]1CC[C@@H]2OC(=O)CCC1CCCC1 [Estradiol Cypionate] | -0.3 | -0.43 | -0.23 | – | -0.12 | -0.34 | 0.6 | 0.45 | -0.29 | 0 | 0.33 | 1.22 | 0.29 | 0.52 | -0.04 | 12.4 ± 0.13 |
| CC[C@@H]([C@H](C)O)n1ncn(-c2ccc(N3CCN(c4ccc(OC[C@@H]5CO[C@@](Cn6cncn6)(c6ccc(F)cc6F)C5)cc4)CC3)cc2)c1=O [Posaconazole] | -11.6 | -1.66 | -0.49 | 0.25 | 4.46 | 11.5 | 16.4 | 10.8 | 10.8 | 14.4 | 14.9 | 11.8 | 7.85 | – | 16.6 | 12.34 ± 0.068 |
| CO[C@H]1C[C@@H]2CC[C@@H](C)[C@@](O)(O2)C(=O)C(=O)N2CCCC[C@H]2C(=O)O[C@H]([C@H](C)C[C@@H]2CC[C@@H](O)[C@H](OC)C2)CC(=O)[C@H](C)/C=C(\C)[C@@H](O)[C@@H](OC)C(=O)[C@H](C)C[C@H](C)/C=C/C=C/C=C/1C [Rapamycin (Sirolimus)] | – | -2.04 | -1.39 | 3.85 | 5.67 | 21.4 | 29.9 | 13.7 | 13.8 | 21 | 16 | 33 | 11.9 | 20.9 | 14.3 | 14.19 ± 0.085 |
| Oc1c(Cl)cc(Cl)c(Cl)c1Cc1c(O)c(Cl)cc(Cl)c1Cl [Hexachlorophene] | – | 0.14 | -1.4 | 0.01 | 1.88 | – | 4.22 | 5.02 | 3.85 | 1.13 | 8.62 | 14 | 2.37 | 7.77 | 7.09 | 12.08 ± 0.11 |
